Assay results: ChEMBL document CHEMBL3988442, “University of Dundee, Small-Polar-MMV Screening Library” (2021)
The campaign covered roughly 48,000 compounds. About 13,000 (27%) showed an effect of 50% or more. This is one part of the list.

test system: Wolbachia pipientis; assay: Anti-Wolbachia Cell-Based Screen; type: functional; set-up: scale not given: in the data most compounds retested in dose-response had high values; conditions: 5 µM

First: COCC(=O)N1C[C@H]2CCCC(OCc3cccnc3)[C@H]2C1.O=C(O)C(F)(F)F (some centres undefined)
Second: Cc1nc(CN2C[C@@H]3CN(C(=O)[C@H]4CCCO4)C[C@@H]3C2=O)cs1.O=C(O)C(F)(F)F
The “Percent Effect” value of the first is lower: -11.84% for the first, -7.059% for the second.

First: COc1ccc(CN2CCO[C@H]3CN(C4CCCC4)CC[C@H]3C2=O)cc1.O=C(O)C(F)(F)F
Second: O=C(O)C(F)(F)F.O=C([C@H]1CC[C@@H]2[C@@H](CCN2Cc2nccs2)O1)N1CCOCC1
The “Percent Effect” value of the first is lower: 4.442% for the first, 110.8% for the second.

First: Cc1nc(CN2CC[C@@H]3O[C@@H](C(=O)N4CCOCC4)C[C@@H]32)cs1.O=C(O)C(F)(F)F
Second: O=C(O)C(F)(F)F.O=C([C@@H]1C[C@H]2[C@H](CCN2Cc2nccs2)O1)N1CCOCC1
The “Percent Effect” value of the first is higher: 95.13% for the first, -8.158% for the second.

First: O=C(O)C(F)(F)F.O=C(O)C(F)(F)F.O=C(O)C(F)(F)F.c1cncc(C[C@H]2[C@H](N3CCOCC3)CCN2Cc2nccs2)c1
Second: CC1CCN(C(=O)[C@H]2CC[C@@H]3[C@@H](CCN3Cc3nccs3)O2)CC1.O=C(O)C(F)(F)F
The “Percent Effect” value of the first is lower: 6.166% for the first, 83.2% for the second.

First: COCCN1CC[C@@H]2O[C@H](COCc3csc(C)n3)CC[C@@H]21.O=C(O)C(F)(F)F
Second: CNC(=O)[C@H]1C[C@@H]2CCN(Cc3nccs3)C[C@H]2O1.O=C(O)C(F)(F)F
The “Percent Effect” value of the first is higher: 5.526% for the first, -7.914% for the second.

Going from `CC1CCN(C(=O)[C@@H]2CC[C@@H]3[C@@H](CCN3c3ncc(F)cn3)O2)CC1.O=C(O)C(F)(F)F` to `CC1CCN(C(=O)[C@@H]2C[C@@H]3CCN(Cc4nccs4)C[C@H]3O2)CC1.O=C(O)C(F)(F)F`, the “Percent Effect” value rises from -5.679% to 95.79%.

Going from `Cc1nc(C(C)(C)NC(=O)Nc2ccc(C#N)cc2)no1` to `COCCn1ccc(NC(=O)Nc2cccc(C#N)c2)n1`, the “Percent Effect” value rises from 2.937% to 15.59%.

First: CCCN(C(=O)c1cc2c([nH]c1=O)CCCC2=O)C1CCCCC1
Second: O=C(Nc1nc2c(s1)CCC2)NC1CCCC1
The “Percent Effect” value of the first is lower: -3.902% for the first, 91.02% for the second.

First: NS(=O)(=O)c1cnn(-c2ccc(NC(=O)CC3CCCC3)cn2)c1
Second: CN(c1cccnc1N1CCCC1)S(=O)(=O)c1cccnc1
The “Percent Effect” value of the first is higher: 31.03% for the first, -4.578% for the second.

Compared with `CC(=O)c1cccc(NC(=O)Cn2nc(-c3cccs3)oc2=O)c1`, `CNC(=O)c1cccc(NC(=O)Cn2nc(-c3cccs3)oc2=O)c1` is lower in “Percent Effect” value: 114.8% for the first, -3.203% for the second.

First: CC(=O)c1cccc(NC(=O)COc2c(C)n(C)ccc2=O)c1
Second: CC(=O)c1cccc(NC(=O)Cn2cnc(-c3cccs3)cc2=O)c1
The “Percent Effect” value of the first is lower: 5.404% for the first, 8.004% for the second.

Compared with `CC(=O)c1cccc(NC(=O)CCn2nc(-c3cccs3)oc2=O)c1`, `COC(=O)c1cccc(NC(=O)CCn2nc(-c3cccs3)oc2=O)c1` is lower in “Percent Effect” value: 94.26% for the first, -4.824% for the second.

Compared with `O=c1oc(-c2cccs2)nn1CC(O)c1ccc(F)cc1` (centres undefined), `O=C(CCn1nc(-c2cccs2)oc1=O)Nc1cccc(F)c1` is higher in “Percent Effect” value: -3.645% for the first, 101.8% for the second.

Going from `O=C(CCNC(=O)c1ccoc1)Nc1cccc(F)c1` to `N#Cc1cccc(NC(=O)CCn2nc(-c3cccs3)oc2=O)c1`, the “Percent Effect” value rises from 8.68% to 113.1%.

Going from `CC(C)N(CC(=O)Nc1cccc(C#N)c1)C1CC1` to `Cc1cccc(CN2CCC(N(C)Cc3nnc(C4CC4)n3C)C2)c1` (centres undefined), the “Percent Effect” value rises from -12.82% to 125.1%.

First: CCn1ccnc1C1CCCN(c2nccc3ccccc23)C1 (centres undefined)
Second: CCn1ccnc1CN1CCN(c2ncnc3ccsc23)CC1
The “Percent Effect” value of the first is lower: -22.2% for the first, 18.95% for the second.

First: CCCNC(=O)CN1CCN(c2nc(CC)ns2)CC1
Second: Cc1nsc(NC(=O)NC2CCCN(C)C2)n1 (centres undefined)
The “Percent Effect” value of the first is higher: -2.637% for the first, -12.87% for the second.

First: Cn1cc(CNCCOc2ccc(F)c(F)c2)c(-c2cccnc2)n1
Second: O=C(O)[C@@H]1CN(C(=O)c2ccc(F)c(F)c2)C[C@H]1c1cccc(F)c1
The “Percent Effect” value of the first is lower: 7.876% for the first, 133.7% for the second.

Going from `Cc1nsc(NC(=O)NC2CCOCC2)n1` to `Cl.O=C(Nc1nc2c(s1)CNCC2)NC1CCCC1`, the “Percent Effect” value rises from 5.232% to 156.5%.

Compared with `Cc1nnc(NC(=O)NC(C)C(=O)NC2CCCC2)s1` (centres undefined), `CC(NC(=O)Nc1nncs1)C(=O)NC1CCCC1` (centres undefined) is higher in “Percent Effect” value: -0.7919% for the first, 12.84% for the second.

Going from `Cl.O=C(Nc1nc2c(s1)CNCC2)C1CC1` to `CCc1c(C)nc2n(c1=O)CC(C(=O)Nc1nc3c(s1)CCCC3)CS2` (centres undefined), the “Percent Effect” value falls from 114.1% to 1.424%.

Going from `O=C(Nc1nc2c(s1)CN(S(=O)(=O)C1CC1)CC2)c1c(F)cccc1F` to `O=C(O)[C@@H]1CN(C(=O)c2cc(C3CC3)n[nH]2)C[C@H]1c1cccc(F)c1`, the “Percent Effect” value rises from -9.469% to -7.697%.

Going from `CN(Cc1nnc(-c2cccs2)o1)Cc1nc2c(s1)CCCC2` to `CN(Cc1nnc(C2CC2)n1C)C1CCN(CCc2cccs2)C1` (centres undefined), the “Percent Effect” value rises from -3.278% to 1.002%.

Going from `O=C1CC(c2ccccc2)c2c(n3ccsc3nc2=O)N1` (centres undefined) to `O=C(O)[C@@H]1CN(C(=O)c2ccc3[nH]nnc3c2)C[C@H]1c1ccccc1`, the “Percent Effect” value rises from 12.02% to 101.1%.

First: O=S(=O)(NCCC(O)c1cccs1)c1ccccc1Cl (centres undefined)
Second: COc1ccc(C(=O)N2C[C@@H](C(=O)O)[C@H](c3ccccc3)C2)c(C)c1
The “Percent Effect” value of the first is higher: 10.54% for the first, -5.118% for the second.

Going from `Cc1oc(C(C)C)cc1C(=O)N1CCN(c2cnn(C)c(=O)c2)CC1` to `Cc1ccc(C(=O)N2CCN(C(=O)C(C)n3ccnc3)CC2)cc1F` (centres undefined), the “Percent Effect” value rises from -13.93% to -10.24%.

Going from `N#Cc1ccccc1C(=O)N1C[C@H]2CC[C@@H]1CN(c1ncccn1)C2` to `O=C(O)[C@@H]1CN(C(=O)c2ccc3nccnc3c2)C[C@H]1c1ccncc1`, the “Percent Effect” value rises from -29.72% to -8.549%.

Going from `CN(Cc1nnc(C2CC2)n1C)C1CCN(Cc2ccc(F)cc2)C1` (centres undefined) to `CN(Cc1nnc(C2CC2)n1C)C1CCN(Cc2ccccc2)C1` (centres undefined), the “Percent Effect” value falls from 5.91% to -8.297%.

Compared with `Cc1cnc(CN2CCC(N(C)Cc3nnc(C4CC4)n3C)C2)cn1` (centres undefined), `Cc1nc(CN2CCC(N(C)Cc3nnc(C4CC4)n3C)C2)cs1` (centres undefined) is higher in “Percent Effect” value: -1.467% for the first, 109.7% for the second.

Going from `CCc1cnc(CN(C)C2CCN(Cc3nnc(C4CC4)n3C)C2)o1` (centres undefined) to `CN(Cc1nnc(C2CC2)n1C)C1CCN(Cc2nccn2C)C1` (centres undefined), the “Percent Effect” value rises from 100.6% to 117.3%.

Going from `CN(Cc1nnc(C2CC2)n1C)C1CCN(CCc2ccccc2)C1` (centres undefined) to `CN(Cc1nnc(C2CC2)n1C)C1CCN(CCc2ccncc2)C1` (centres undefined), the “Percent Effect” value falls from -2.973% to -12.03%.

First: CN(Cc1nnc(C2CC2)n1C)C1CCN(Cc2ccncc2)C1 (centres undefined)
Second: CN(Cc1nnc(C2CC2)n1C)C1CCN(Cc2ccccc2F)C1 (centres undefined)
The “Percent Effect” value of the first is higher: 97.4% for the first, 2.374% for the second.

Compared with `CCc1cnc(CN(C)C2CCN(CCc3cccs3)C2)o1` (centres undefined), `CCn1c(C)nnc1CN(C)C1CCN(Cc2nccn2C)C1` (centres undefined) is lower in “Percent Effect” value: 3.074% for the first, -10.2% for the second.

First: CCC(=O)NCC(=O)NCc1cc(Br)ccc1OC(F)F
Second: COC(=O)CNC(=O)C12CCC(=O)N1c1cc(Cl)ccc1S2 (centres undefined)
The “Percent Effect” value of the first is higher: 6.284% for the first, -3.577% for the second.

Going from `Cc1ccc(N2CCC(NCc3cnc(C4CCC4)s3)CC2)nc1` to `CN(Cc1nccs1)C1CCN(c2cccc(-c3cscn3)c2)CC1`, the “Percent Effect” value falls from 10.22% to -5.707%.

Going from `CCOC(=O)C1CN(S(C)(=O)=O)Cc2ncn(CC)c21` (centres undefined) to `CN(C)c1cnn(CC(=O)N2CCCCCC2)c(=O)c1`, the “Percent Effect” value falls from 9.527% to 2.501%.

Going from `COc1ccc(C(=O)N2C[C@@H](C(=O)O)[C@H](c3cccc(F)c3)C2)c(O)c1` to `O=C(O)[C@@H]1CN(C(=O)c2ccc(O)cc2)C[C@H]1c1cccc(F)c1`, the “Percent Effect” value rises from -6.268% to 133.5%.

First: Cc1ccc(F)c(C(=O)N2C[C@@H](C(=O)O)[C@H](c3ccncc3)C2)c1Cl
Second: Cc1ccc(C(=O)N2C[C@@H](C(=O)O)[C@H](c3ccncc3)C2)cc1F
The “Percent Effect” value of the first is lower: -4.386% for the first, 1.77% for the second.

First: Cc1ccccc1[C@@H]1CN(C(=O)c2ccc3[nH]nnc3c2)C[C@H]1C(=O)O
Second: O=C(O)[C@@H]1CN(C(=O)c2ccc3[nH]nnc3c2)C[C@H]1c1cccc(F)c1
The “Percent Effect” value of the first is higher: 1.706% for the first, 0.7419% for the second.

First: O=C(O)[C@@H]1CN(C(=O)c2ccc(Cl)cc2)C[C@H]1c1cccc(F)c1
Second: CC(NC(=O)c1ccc(C(N)=O)cc1)c1cccc(N2CCOC2=O)c1 (centres undefined)
The “Percent Effect” value of the first is higher: 111.8% for the first, 7.135% for the second.

Going from `CCOc1ccc(NC(=O)Nc2cc(N3CCCCC3)ncn2)cc1` to `CCOc1ccc(-c2cc(=O)n3c(n2)CCCCC3)cc1`, the “Percent Effect” value rises from 16.35% to 126.5%.

First: COc1ccc(C2CC(=O)Nc3c2nc2n3CCCC2)cc1OC (centres undefined)
Second: COc1ccc(C2CC(=O)Nc3c2nc2n3CCCC2)cc1O (centres undefined)
The “Percent Effect” value of the first is higher: 9.396% for the first, 0.05289% for the second.

Compared with `CCOc1ccc(OC2CCCN(c3cnn(C)c3)C2=O)cc1` (centres undefined), `COc1ccc(-c2cc(=O)n3c(n2)CCCCC3)cc1` is higher in “Percent Effect” value: 7.424% for the first, 99.63% for the second.

Compared with `CCOc1ccc(-c2ccnc(C)n2)cc1C(=O)O`, `CCOc1ccc(-c2ccnc(C3CC3)n2)cc1C(=O)O` is higher in “Percent Effect” value: -6.535% for the first, 5.09% for the second.

Compared with `CCOc1cc(-c2cc(=O)n3c(n2)CCCCC3)ccc1O`, `CN(C)c1ccc(-c2cc(=O)n3c(n2)CCCCC3)cc1` is higher in “Percent Effect” value: 95.98% for the first, 163.6% for the second.

Compared with `O=C(Nc1cc(-c2ccccc2)on1)N1CCN(CCO)CC1`, `Cc1[nH]c(-c2ccccc2)nc1C(=O)N1CCC2(CCCO2)CC1` is higher in “Percent Effect” value: -8.087% for the first, -0.5796% for the second.

First: CN(CC(O)C1CC1)C(=O)c1ccc(-c2nc(C3CC3)n[nH]2)cc1 (centres undefined)
Second: NC(=O)c1ccc(N2CCCCC2)c(NC(=O)c2cncc(Br)c2)c1
The “Percent Effect” value of the first is lower: -1.161% for the first, 8.346% for the second.
